# From PubChem BioAssay AID1438 (Sanford-Burnham Center for Chemical Genomics, 2008)
# Hit rate of the full screen: of about 2,200 compounds, about 45 (2%) were called active. How the calls were made is not given here. The list is a sample of the results. Results with a measured potency or affinity are listed apart.
# Molecular target: Runt-related transcription factor 1 (Homo sapiens) + Core-binding factor subunit beta (Homo sapiens) (UniProt Q01196+Q13951)
# Assay: inhibitors of RUNX1 Runt–CBFb-SMMHC binding, biochemical, TR-FRET (AID 1438)
# Details: TR-FRET Runt domain–CBFb-SMMHC binding, at 20 µM, active compounds read high
# Chain of Runt-related transcription factor 1 (Homo sapiens) + Core-binding factor subunit beta (Homo sapiens) (Q01196 whole entry, looked up): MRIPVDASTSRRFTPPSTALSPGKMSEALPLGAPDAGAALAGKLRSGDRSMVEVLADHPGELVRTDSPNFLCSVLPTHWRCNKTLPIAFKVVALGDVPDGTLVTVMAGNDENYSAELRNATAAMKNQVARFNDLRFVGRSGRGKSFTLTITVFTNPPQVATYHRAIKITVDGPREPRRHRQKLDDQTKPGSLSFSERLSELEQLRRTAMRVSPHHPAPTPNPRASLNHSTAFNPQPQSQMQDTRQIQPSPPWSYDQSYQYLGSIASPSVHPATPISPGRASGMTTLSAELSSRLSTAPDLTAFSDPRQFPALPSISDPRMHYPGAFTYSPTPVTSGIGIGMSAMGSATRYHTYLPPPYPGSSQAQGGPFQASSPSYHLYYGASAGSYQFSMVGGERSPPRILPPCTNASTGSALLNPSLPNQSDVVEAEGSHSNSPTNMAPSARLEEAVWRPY
# Chain of Runt-related transcription factor 1 (Homo sapiens) + Core-binding factor subunit beta (Homo sapiens) (Q13951 whole entry, looked up): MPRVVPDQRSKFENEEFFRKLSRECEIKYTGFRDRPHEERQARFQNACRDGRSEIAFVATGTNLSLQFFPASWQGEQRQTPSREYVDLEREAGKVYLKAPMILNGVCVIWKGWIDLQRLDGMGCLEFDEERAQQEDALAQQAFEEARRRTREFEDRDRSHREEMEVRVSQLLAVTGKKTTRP
row,Compound,inhibition
1,N#Cc1c(NC(=O)CSc2ncc(-c3ccccc3)n2CC2CCCO2)sc2c1CCCC2 (centres undefined),-3.3% (inactive)
2,c1ccc(-c2onc3cc4c(cc23)OCCO4)cc1,17.4% (inactive)
3,CCn1nc(NC(=O)C2CCCO2)c2cc3cccc(C)c3nc21 (centres undefined),2.1% (inactive)
4,CC1=CC(c2ccccc2)n2nc(NS(=O)(=O)c3ccc(C)cc3)nc2N1 (centres undefined),49.9% (inactive)
5,COCCCNC(=O)c1c(N)n(-c2ccccc2)c2nc3ccccc3nc12,-6.7% (inactive)
6,Cc1cccn2c(=O)c3cc(C(N)=S)c(=N)n(CCCOC(C)C)c3nc12,63.5% (active)
7,CC(C)OC(=O)CC(=O)CSc1nc2c(cc1C#N)CCCCCC2,38.5% (inactive)
8,O=C(Cc1nc2ccccc2s1)c1ccc(O)cc1O,15.1% (inactive)
9,COC(=O)C1C(O)CCC2CN3CCc4c([nH]c5ccccc45)C3CC21 (centres undefined),-11.7% (inactive)
10,O=c1cc(-c2ccc(O)cc2)oc2cc(O)c(C3OC(CO)C(O)C(O)C3O)c(O)c12 (centres undefined),-6.5% (inactive)
11,CCCn1c(C)nc2c(c1=O)c1nc3ccccc3nc1n2CCC1=CCCCC1,36.3% (inactive)
12,Cc1cc(C)cc(Oc2nc3ccccn3c(=O)c2/C=C(\C#N)C(=O)NC2CCS(=O)(=O)C2)c1 (centres undefined),-134% (inactive)
13,CCOC(=O)c1cc2c(ccc3ccccc32)oc1=O,-0.5% (inactive)
14,CCOC(=O)C1=C(O)/C(=C/c2cn(CC(=O)N3CCCC3)c3ccccc23)SC1=Nc1ccccc1,4% (inactive)
15,CN(C)c1nc(-c2cccs2)cc(C(F)(F)F)c1C#N,-6.2% (inactive)
16,Cc1ccccc1C(=O)N=c1c(C#N)cc2c(=O)n3cccc(C)c3nc2n1Cc1ccco1,47% (inactive)
17,Cc1cc(=O)oc2cc(OC(=O)c3cncc(Br)c3)ccc12,-4.4% (inactive)
18,COCCn1c(=N)c(C(=O)NCCc2ccc(OC)cc2)cc2c(=O)n3cccc(C)c3nc21,23.3% (inactive)
19,CCOC(=O)c1cc2c(=O)n3cccc(C)c3nc2n(CC(C)C)c1=NC(=O)c1ccco1,-5.3% (inactive)
20,O=C(c1ccccc1)c1cc2ccc(O)cc2oc1=O,-8.4% (inactive)
21,CNC(=O)c1cc2c(ccc3ccccc32)oc1=N,2.9% (inactive)
22,CCOC(=O)c1cc2c(=O)n3ccccc3nc2n(CC2CCCO2)c1=NC(=O)/C=C/c1ccccc1 (centres undefined),3.6% (inactive)
23,CCc1cc2c(COC(=O)c3c(C)noc3C)cc(=O)oc2cc1O,-33.2% (inactive)
24,Cc1ccc(C)c(OCCn2cc(/C=C(\C#N)C(=O)NCc3ccco3)c3ccccc32)c1,17.3% (inactive)

row,Compound,inhibition
1,CCN1C2=C(C(=O)CCC2)C(c2ccc(O)c(Br)c2)C2=C1CCCC2=O,19.7% (inactive)
2,CCCOc1c(Br)cc(C2C3=C(CCCC3=O)N(CC)C3=C2C(=O)CCC3)cc1OC,-13.6% (inactive)
3,N#Cc1c(NCCO)nc(NCc2ccccc2)c2c1CCN(Cc1ccccc1)C2,48.5% (inactive)
4,O=c1[nH]c2ccccc2n2c(-c3ccccc3)nnc12,84.1% (active)
5,COC(=O)Cc1c(C)c2cc(Cl)c(OC(=O)c3ccco3)cc2oc1=O,19.4% (inactive)
6,c1ccc(-c2nc(N3CCCCC3)nc3ccccc23)cc1,25.8% (inactive)
7,Cc1ccc2nc3c(cc(S(=O)(=O)c4ccccc4)c(=N)n3Cc3ccco3)c(=O)n2c1,-7.9% (inactive)
8,CCCCCCc1cc2cc(S(=O)(=O)c3ccc(Cl)cc3)c(=O)oc2cc1O,12.2% (inactive)
9,COc1cc(/C=N/N2CCN(C3c4ccccc4-c4ccccc43)CC2)cc(OC)c1O,33.8% (inactive)
10,COc1c(O)ccc2c1CN1CCc3cc4c(cc3C1C2)OCO4 (centres undefined),-9.6% (inactive)
11,O=C1C2C3C=CC(CO)(O3)C2C(=O)N1c1ccc(-c2ccccc2)cc1 (centres undefined),27.4% (inactive)
12,O=C(O)c1cc2ccc3ccccc3c2oc1=O,34.5% (inactive)
13,CCOC(=O)c1cc2c(=O)n3ccccc3nc2n(Cc2ccco2)c1=NC(=O)c1ccc(OC)cc1,-16.9% (inactive)
14,NS(=O)(=O)c1ccc(NC(=O)COC(=O)c2c3c(nc4ccccc24)/C(=C\c2ccc4c(c2)OCO4)CCC3)cc1,-24.4% (inactive)
15,Cc1ccc(C2C3=C(CC(C)(C)CC3=O)Nc3[nH]c(=S)[nH]c(=O)c32)cc1 (centres undefined),39.6% (inactive)
16,CCOc1ccc2nc(NCCNC(=O)CC)c(C#N)cc2c1,33.5% (inactive)
17,Cc1ccc2[nH]cc(C(=O)CN3CCC4(CC3)OCCO4)c2c1,2.6% (inactive)
18,N#Cc1c(N)n(-c2cccc(C(=O)O)c2)c2nc3ccccc3nc12,-8.2% (inactive)
19,c1cc2c(cc1-c1csc(NNC3=NCCCCC3)n1)OCCO2,-4.3% (inactive)
20,COc1cc(-c2nnc(SCc3cc(=O)oc4cc(O)c(O)cc34)o2)cc(OC)c1OC,49.9% (inactive)
21,CCOC(=O)CCc1c(C)c(C#N)c2nc3ccccc3n2c1-n1ccnc1,-4% (inactive)
22,CCc1nnc(NC(=O)C2(C)COC(c3ccccc3)OC2)s1 (centres undefined),-7% (inactive)
23,COCCCNC(=O)c1c(N)n(-c2ccc(S(N)(=O)=O)cc2)c2nc3ccccc3nc12,43.4% (inactive)
24,CNc1sc(C(=O)c2cccs2)c(N)c1-c1nc2ccccc2s1,35.8% (inactive)

row,Compound,inhibition
1,CCC(C)(C)n1nnnc1C(c1cc2cc3c(cc2[nH]c1=O)OCO3)N1CCN(C)CC1 (centres undefined),39.5% (inactive)
2,COc1ccc(CCn2c(=N)c(C(=O)NCc3ccco3)cc3c(=O)n4cccc(C)c4nc32)cc1,21.9% (inactive)
3,CC(C)OCCCn1c(=N)c(C(N)=S)cc2c(=O)n3ccccc3nc21,49.7% (inactive)
4,Fc1ccc(CSc2nc3ncccc3[nH]2)cc1,-9.6% (inactive)
5,COc1ccccc1NC(=O)c1cc2ccccc2o/c1=N\O,30.6% (inactive)
6,CC(=O)N(C)/C=C1\Sc2ccccc2C1=O,6.4% (inactive)
7,Nc1c(C(=O)NCc2ccco2)c2nc3ccccc3nc2n1CCc1ccccc1,42.7% (inactive)
8,COc1ccc(CNC(=O)c2cc3c(=O)n4ccccc4nc3n(Cc3cccnc3)c2=N)cc1,29.1% (inactive)
9,COC(=O)C1=CN(CC2CCCO2)C=C(C(=O)OC)C1c1ccccc1C(F)(F)F (centres undefined),45.6% (inactive)
10,Cc1cccc2cc(C#N)c(NCCNS(=O)(=O)c3ccccc3)nc12,-12.6% (inactive)
11,CCN(CC)c1ccc(/C=N\NC(=O)c2cccc3cc[nH]c23)cc1,5.9% (inactive)
12,Cc1cccn2c(=O)c(/C=C(\C#N)C(N)=O)c(Oc3ccccc3)nc12,-15.3% (inactive)
13,CCOC(=O)c1cc2c(=O)n3ccccc3nc2n(CCCOC)c1=NC(=O)c1cccnc1,47.6% (inactive)
14,COCCCNC(=S)NCCCNc1nc2cc(C)cc(C)c2cc1C#N,-6.6% (inactive)
15,COc1ccc(N2C3=C(C(=O)CC(C)(C)C3)C(c3cnn(C)c3)C3=C2CC(C)(C)CC3=O)cc1,-7.6% (inactive)
16,COc1cc(N2C(=O)C=CC2=O)c(OC)cc1Cl,-8.5% (inactive)
17,COCc1cc(=O)n2c([nH]c3ccccc32)c1C#N,38.4% (inactive)
18,COCCN1C=C(C(=O)OC)C(c2ccccc2C(F)(F)F)C(C(=O)OC)=C1,44% (inactive)
19,CCCn1c(=N)c(S(=O)(=O)c2ccccc2)cc2c(=O)n3ccccc3nc21,-6.9% (inactive)
20,COc1ccccc1NC(=O)c1cc2ccc(O)cc2o/c1=N\O,-13.2% (inactive)
21,CCCCNC(=O)c1cc2c(=O)n3cccc(C)c3nc2n(Cc2ccccc2)c1=N,33.9% (inactive)
22,C=CCn1c(=N)c(C(=O)NCCCOC)cc2c(=O)n3cccc(C)c3nc21,2.9% (inactive)
23,CN(C)CCNc1c2c(c(C#N)c3nc4ccccc4n13)CCCC2,21.3% (inactive)
24,CC(=O)N1c2ccccc2C2(O)N=C(C)SC12 (centres undefined),28.9% (inactive)

row,Compound,inhibition
1,Cc1ccccc1Oc1nc2c(C)cccn2c(=O)c1/C=C(\C#N)C(=O)NC1CCS(=O)(=O)C1 (centres undefined),-12.5% (inactive)
2,CCOC(=O)C1=C(Cc2ccc(C)cc2)C(=O)c2ccccc2C1=O,45.1% (inactive)
3,O=C(Nc1nc2c(s1)CN(Cc1ccccc1)CC2)C1CCCC1,-11.2% (inactive)
4,CCOc1ccc(-n2c(N)c(C(=O)NCc3ccco3)c3nc4ccccc4nc32)cc1,43.5% (inactive)
5,O=C1CCCC2=C1C(c1ccc(Br)cc1)c1c([nH]c(=S)[nH]c1=O)N2 (centres undefined),42.6% (inactive)
6,CSc1nc(NCCCO)c2c3c(sc2n1)CN(C)CC3,-10.5% (inactive)
7,CCOC(=O)c1sc(-c2ccc(Cl)cc2)nc1O,-7.6% (inactive)
8,C=C(C)CNC(=S)Nc1sc2c(c1C(=O)OCC)CC(C)(C)OC2,-9.8% (inactive)
9,O=C(O)CSc1c2c(nc3cc(C(=O)N4CCOCC4)ccc13)CCCC2,-4.9% (inactive)
10,CCN1CCc2c(C#N)c(N3CCOCC3)nc(NCc3ccccc3)c2C1,35.4% (inactive)
11,CCc1nnc(NC(=O)c2sc3nc4c(cc3c2N)CCCCCC4)s1,38.3% (inactive)
12,CCOC(=O)c1cc2c(=O)n3ccccc3nc2n(Cc2ccco2)c1=NC(=O)c1cccc(OC)c1,-10.1% (inactive)
13,COc1ccc(N2C3=C(C(=O)CC(C)(C)C3)C(c3ccccc3OC)C3=C2CC(C)(C)CC3=O)cc1,2.8% (inactive)
14,CCN1CCc2nc(SCC(=O)Nc3ccc(OC)cc3)c(C#N)cc2C1,20.7% (inactive)
15,O=C(Cn1c2ccccc2c(=O)c2ccccc21)N/N=C/c1ccc(N2CCCC2)c([N+](=O)[O-])c1,10.6% (inactive)
16,CCOC(=O)Cc1csc(/N=C/c2c(O)n(-c3ccc(C)c(C)c3)c(=O)c3ccccc23)n1,5% (inactive)
17,Cc1cccc(C)c1NC(=O)COC(=O)c1c2c(nc3ccccc13)/C(=C\c1ccc3c(c1)OCO3)CCC2,1.3% (inactive)
18,CCn1c(=N)c(S(=O)(=O)c2ccccc2)cc2c(=O)n3ccccc3nc21,-19.8% (inactive)
19,COc1ccc(OCCn2cc(/C=C(\C#N)C(=O)NCc3ccco3)c3ccccc32)cc1,-10.8% (inactive)
20,Cn1c(C(=O)NCc2ccccn2)cc2c(=O)n3ccccc3nc21,11.6% (inactive)
21,CCOC(=O)c1c(NC(=O)C(F)(OC)C(F)(F)F)sc2c1CCN(C)C2 (centres undefined),-4.1% (inactive)
22,N=c1c(C(=O)NCc2ccc(F)cc2)cc2c(=O)n3ccccc3nc2n1CCCN1CCOCC1,38.7% (inactive)
